Reference: PubChem BioAssay AID743415 (Broad Institute, 2014)
Entries with a potency or affinity are not part of this list. Active and inactive are the calls of the source.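 Rule for the calls: active = compounds lowering Shn3 expression whose fitted half-maximal concentration is at most twice the top valid dose; inconclusive = flat partial decrease or an invalid curve fit; inactive = the rest.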

Experiment: reduction of endogenous Shn3 mRNA, dose response, qPCR, Clone20 cells, cherry-pick (AID 743415)
Details: overnight; series mostly up to 35 µM

O=c1[nH]c2ccccc2n1C1CCN(C(CCc2ccccc2)c2nnnn2Cc2ccccc2)CC1 (configuration not stated)
outcome: inactive

COC(=O)C1=C(c2ccc(OCc3ccccc3)cc2)C[C@@H]2CC[C@H]1N2C(=O)NCCCCc1ccccc1
outcome: inactive
